Screens from PubChem.
GRK2 inh: human GRK2 inhibition via aptamer displacement; inhibition of aptamer binding, % at 10 µM; actives 0.59% (n = 330,000); P25098; AID 488847; bead flow cytometry, FAM-aptamer displacement from GRK2;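 active = inhibition of aptamer binding above 40%, roughly 3 SD of noise, on plates passing a quality check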;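 also: median bead fluorescence of bound FAM aptamer so fluorescent compounds give negative values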
Target sequence (P25098 whole entry, looked up): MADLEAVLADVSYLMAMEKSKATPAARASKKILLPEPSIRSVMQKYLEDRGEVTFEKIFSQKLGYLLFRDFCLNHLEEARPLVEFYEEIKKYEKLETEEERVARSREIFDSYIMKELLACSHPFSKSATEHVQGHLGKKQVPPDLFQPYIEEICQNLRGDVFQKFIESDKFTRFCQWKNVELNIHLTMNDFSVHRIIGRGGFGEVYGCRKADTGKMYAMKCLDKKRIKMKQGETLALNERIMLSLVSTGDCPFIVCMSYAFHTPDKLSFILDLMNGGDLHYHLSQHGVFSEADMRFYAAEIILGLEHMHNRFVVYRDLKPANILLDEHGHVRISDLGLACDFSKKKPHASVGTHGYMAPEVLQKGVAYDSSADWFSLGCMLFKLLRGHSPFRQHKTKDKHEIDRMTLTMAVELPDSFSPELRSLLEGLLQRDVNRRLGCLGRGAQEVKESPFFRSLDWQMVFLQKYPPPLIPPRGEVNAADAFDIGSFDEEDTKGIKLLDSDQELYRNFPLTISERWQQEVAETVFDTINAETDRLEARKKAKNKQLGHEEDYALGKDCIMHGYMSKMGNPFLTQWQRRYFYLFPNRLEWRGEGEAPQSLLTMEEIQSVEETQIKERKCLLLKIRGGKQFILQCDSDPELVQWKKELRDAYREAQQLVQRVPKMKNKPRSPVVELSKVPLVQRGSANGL
Efflux pump inh: inhibitors of Candida antifungal efflux pumps expressed in yeast; S. cerevisiae Candida pump triplex, Nile Red efflux; inhibition, % at 10 µM; actives 0.44% (n = 330,000); AID 485275;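 active = plate passing quality check with inhibition over a set limit, or well fluorescence over plate mean plus 4 SD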;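 also: Nile Red retained in pooled yeast measured as flow cytometry median fluorescence; 0% = buffer negative control and 100% = Enniatin B positive control; higher means more Nile Red kept so more efflux inhibition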
ATG4B inhibitor: inhibitors of human ATG4B cysteine protease. ATG4B cleavage of LC3-PLA2, NBD-HPC fluorescence, 1 h. Q9Y4P1. actives 0.51% (n = 340,000). inhibition, % at 8.33 µM. AID 504462; in the data active = inhibition above about 40%
Yeast superoxide: yeast age-related superoxide inhibition as caloric restriction mimetic | S. cerevisiae aged cells, superoxide DHE fluorescence; stronger effect = lower value | superoxide response (% of plate mean), % at 10 µM | actives 0.18% (n = 330,000);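 active = superoxide response under a set limit, about three screen SD below normal, cut at about 65% in these data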;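 also: yeast aged for seven days with compound at 30 °C before DHE staining; 100% = average MFI of all compound-treated wells on the plate with controls excluded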
Cmpd fluor yeast: counter-screen for efflux pump inhibitors: compound fluorescence; shares compounds with Efflux pump inh; S. cerevisiae AD/pABC3, flow cytometry; fluorescence ratio to DMSO, % at 10 µM; actives 4% (n = 1,700); AID 588517;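 active = fluorescence ratio to DMSO above its plate's cutoff, the plate mean ratio plus 5 SD, cut at about 210% in these data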;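 also: unstained yeast with no Nile Red so the signal is compound autofluorescence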
CaMdr1 efflux inh: blocks the Candida albicans Mdr1 efflux pump in yeast. S. cerevisiae AD/CaMDR1, Nile Red efflux, flow cytometry. inhibition, % at 10 µM. AID 588518. actives 1% (n = 1,700). shares compounds with Efflux pump inh; in the data active = inhibition above about 26%;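 also: 0% = DMSO vehicle and 100% = reference inhibitor; higher means more Nile Red retained so more efflux inhibition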
Cdr2 pump inh: Candida Cdr2 efflux pump inhibition | shares compounds with Efflux pump inh | S. cerevisiae AD/CaCDR2, Nile Red retention, flow cytometry | Nile Red retention ratio vs DMSO, % at 10 µM | actives 4% (n = 1,700); in the data active = Nile Red retention ratio vs DMSO above about 190%;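 also: higher ratio means more blocking of Cdr2 efflux of the dye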
Cdr1 pump inh: Candida Cdr1 efflux pump inhibition. shares compounds with Efflux pump inh. S. cerevisiae AD/CaCDR1, Nile Red efflux, flow cytometry. inhibition, % at 10 µM. actives 1% (n = 1,700);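 active = inhibition above the screen-wide mean plus twice its standard deviation, cut at about 32% in these data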
GRK2 inh confirm: confirmation of human GRK2 inhibitors displacing RNA aptamer. aptamer displacement, % at 10 µM. AID 504451. actives 4% (n = 2,000). shares compounds with GRK2 inh. bead-bound GRK2, FAM-aptamer displacement, flow cytometry;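 active = aptamer displacement above 40%, near three times the noise of non-fluorescent compounds, on plates passing quality checks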;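 also: negative values mostly reflect intrinsic compound fluorescence rather than true enhancement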
Aptamer quench: fluorescent aptamer quenching in GRK2 counter-screen dose response; 110 tested, under 10 active; shares compounds with GRK2 inh; AID 504521; Fluorescent RNA aptamer beads, flow cytometry; stronger effect = higher value; fluorescence change (kMESF span), kMESF (no concentration beside the values);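 active = compounds whose bead fluorescence drops by more than 37 kMESF across the dose range, marking them as dye quenchers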
Aptamer quench SP: quenches fluorescent RNA aptamer, GRK2 hit artifact; 2,000 tested, under 10 active; fluorescence response (% of DMSO), % at 10 µM; Carboxyfluorescein RNA aptamer on beads, flow cytometry quenching; stronger effect = lower value; shares compounds with GRK2 inh;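 active = compounds that quench the bead-bound fluorescent RNA probe, cutting fluorescence to under half of the solvent control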;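 also: counterscreen run without GRK2 so only probe quenching by compound is measured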
GRK2 confirm 2: human GRK2 inhibition confirmation, cherry pick 2; shares compounds with GRK2 inh; bead-bound GRK2, FAM-aptamer displacement, flow cytometry; inhibition of aptamer binding, % at 10 µM; 360 tested, under 10 active;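 active = inhibition of aptamer binding above 40%, about triple the noise seen with nonglowing compounds, on plates passing quality control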;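 also: negative values mostly come from compounds that fluoresce themselves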
FAM quench SP: quenches fluorescent RNA aptamer, GRK2 hit artifact | shares compounds with GRK2 inh | carboxyfluorescein RNA aptamer beads, flow cytometry quenching; stronger effect = lower value | fluorescence response vs DMSO, % at 10 µM | 360 tested, under 10 active | AID 588494;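 active = response vs DMSO under 50%, meaning signal dropped by over half, treated as fluorescence quencher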;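 also: labelled aptamer on streptavidin beads without GRK2 as a quench counter-screen; 100% = bead fluorescence of DMSO wells and lower means quenching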
PLA2 counter: PLA2 (human) inhibition in ATG4B counter-screen. actives 66% (n = 1,600). purified PLA2, NBD-C6-HPC fluorescence, 45 min. inhibition, % at 8.33 µM. shares compounds with ATG4B inhibitor. AID 588402; in the data active = inhibition above about 50%
Numbers without * were called inactive; / = not tested or not shown; + = active, no number. The list is not random: actives were taken first. Their share in the collection is about 1.6%.

SMILES | GRK2 inh | Efflux pump inh | ATG4B inhibitor | Yeast superoxide | Cmpd fluor yeast | CaMdr1 efflux inh | Cdr2 pump inh | Cdr1 pump inh | others
COCCNC(=O)Cn1cnc2c(cnn2-c2ccc(C)cc2)c1=O | 2 | 0 | -3 | 97 | / | / | / | /
Cc1cccn2c(=O)c(/C=C(\C#N)S(=O)(=O)c3ccccc3)c(N3CCN(C)CC3)nc12 | 0 | 0 | 37 | 94 | / | / | / | /
CN(C)S(=O)(=O)c1ccc(N2CCCC2)c(C(=O)Nc2nc3c(ccc4ccccc43)s2)c1 | 0 | 1.9* | -8 | 96 | 108 | 0 | 123 | 0 | GRK2 confirm 2=4;FAM quench SP=106
Oc1c(C=C2N=c3ccccc3=N2)sc(=S)n1-c1ccccc1 | 22 | 0 | -9 | 133 | / | / | / | /
COc1ccc(Cn2nnnc2C(c2ccccn2)N2CCN(c3cc(Cl)ccc3C)CC2)cc1 (configuration not stated) | 0 | 0 | 0 | 110 | / | / | / | /
CN1C(=S)SC2CS(=O)(=O)CC21 (configuration not stated) | 2 | 0 | -4 | 104 | / | / | / | /
O=C(Oc1c(-c2ccccc2)c(=O)n2c3c(cccc13)CC2)c1ccc(Cl)cc1 | 0 | 0 | 62* | 112 | 97 | 0 | 97 | 0 | PLA2 counter=67*
COCCn1c(C)cc(C(=O)CSc2nc(C)nc3sc4c(c23)CCC4)c1C | 1 | 1.6* | 57* | 147 | 110 | 0 | 112 | 0 | PLA2 counter=37
O=C(CCCN1C(=O)/C(=C/c2ccccc2Cl)SC1=S)NNC(=O)c1cccnc1 | / | 0 | 8 | 102 | / | / | / | /
CCN1/C(=C/c2ccc3cccc(C)c3[n+]2CC)Sc2ccccc21 | 91* | 2.4* | 5 | 134 | + | 5 | 138 | 1 | GRK2 inh confirm=69*;Aptamer quench=-115;Aptamer quench SP=144
O=C(CSc1nc2[nH]ncc2c(=O)n1-c1ccccc1Br)NCc1ccco1 | 2 | 0 | -9 | 97 | / | / | / | / | GRK2 confirm 2=9;FAM quench SP=99
O=C1c2cccc3c([N+](=O)[O-])ccc(c23)C(=O)N1O | 56* | 4.1* | 11 | 82 | 138 | 1 | 262* | 1 | GRK2 inh confirm=-6;Aptamer quench SP=97
COc1ccc(/C=N\Nc2ccccn2)c(OC)c1 | 0 | 0 | 1 | 97 | / | / | / | /
Cc1ccc(/C=c2\sc3nc(-c4ccccc4Br)nn3c2=O)o1 | 13 | 0 | 48* | 104 | 99 | 0 | 109 | 0 | PLA2 counter=-7
CCC(C)C(=O)Nc1nnc(CCc2ccccc2)s1 (configuration not stated) | 1 | 1.2* | -5 | 83 | 107 | 0 | 95 | 0
COc1cc(NC(=O)CSc2ncnc3sc4c(c23)CCC(C)C4)c(C(=O)O)cc1OC (configuration not stated) | 0 | 0 | 19 | 100 | / | / | / | /
N#CCCn1cc(/C=C(\C#N)c2nc3ccccc3s2)c(-c2ccc(F)cc2)n1 | 2 | 1 | -13 | 122 | 82 | 0 | 100 | 0
CCN(CC)c1ccc(/C=C/C(=O)c2cccnc2)cc1 | 1 | 69* | 8 | 119 | 115 | 12 | 101 | 0
CCOC(=O)C(C(=O)OCC)c1cc(Br)c2noc3c2c1C(=O)c1ccccc1-3 | 51* | 0.8* | -15 | 113 | 826* | 1 | 193* | 0 | GRK2 inh confirm=11;Aptamer quench SP=102
CN(C)C(=O)c1ccc(NC(=O)c2ccc(-c3ccc(Cl)cc3)o2)cc1 | 1 | 0.6* | -2 | 131 | 108 | 0 | 110 | 0
CCN1/C(=C/c2ccc3cc(C)ccc3[n+]2CC)Sc2ccc3sccc3c21 | 84* | 3.6* | 5 | 136 | + | 3 | 106 | 1 | GRK2 inh confirm=89*;Aptamer quench=67*;Aptamer quench SP=99
O=C(NC(=S)Nc1cccc2ncccc12)c1ccco1 | 2 | 0 | 9 | 85 | / | / | / | /
CCN1CCN(CCCOc2ccc(-c3ccccc3)cc2)CC1 | 30 | 0 | 7 | 113 | / | / | / | / | GRK2 inh confirm=-8;Aptamer quench SP=104
CCn1c(=O)n(CC)c2cc(N)ccc21 | 0 | 0 | -11 | 99 | / | / | / | /
CC(=O)NCCNc1nc2c(-c3ccccc3)nnn2c2ccccc12 | 0 | 0 | -22 | 99 | / | / | / | /
SMILES | GRK2 inh | Efflux pump inh | ATG4B inhibitor | Yeast superoxide | Cmpd fluor yeast | CaMdr1 efflux inh | Cdr2 pump inh | Cdr1 pump inh | others
Cc1ccc(O)c(C(=O)c2cnc3c(c2)CN(CCC(C)C)C(=O)N3)c1 | 43* | 0.6* | -7 | 106 | 107 | 0 | 104 | 0 | GRK2 inh confirm=-2;Aptamer quench SP=98
Cc1ccc(NC(=O)C2=C(O)c3ccccc3N(C)S2(=O)=O)cc1 | 2 | 0 | -11 | 117 | / | / | / | /
Cc1ccc2nc(/C(C#N)=C\c3ccc([N+](=O)[O-])o3)[nH]c2c1 | 26 | 18* | 1 | 153 | + | 8 | + | 0 | GRK2 inh confirm=0;Aptamer quench SP=109
Cc1c(C(=O)Nc2ccc(F)cc2)oc2ccc(S(=O)(=O)N3CC(C)CC(C)C3)cc12 (configuration not stated) | 12 | 0 | -5 | 117 | / | / | / | / | GRK2 inh confirm=-3;Aptamer quench SP=100
CN(C)CCCN(C(=O)c1ccc(S(=O)(=O)N2CCCCC2)cc1)c1nc2cc3c(cc2s1)OCO3 | 15 | 0 | -1 | 101 | / | / | / | / | GRK2 inh confirm=-14;Aptamer quench SP=101
O=C1/C(=C\c2ccc(-c3ccccc3Cl)o2)SC(=S)N1CC1CCCO1 (configuration not stated) | 51* | 0.5* | -4 | 120 | 100 | 0 | 116 | 0 | GRK2 inh confirm=36;Aptamer quench SP=108
